From PubChem BioAssay
T cruzi growth-1: blocks T. cruzi growth in NIH3T3 culture; inhibition, % at 8.34 µM; T. cruzi beta-gal in NIH3T3, GalScreen luminescence, 90 h; actives 5.9% (n = 77,000); AID 624255;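 active = mean inhibition above about 93%, with at least 55% of replicates each passing it, limit read from the data, passing the limit was not always enough; inconclusive = only one of those two conditions holds; inactive = neither condition holds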
C diff HTS: blocks growth of Clostridium difficile | Clostridium difficile clinical isolate growth, OD600, 24 h; hits give low values | growth activity, negative = inhibition, % at 16 µg/mL (by protocol) | actives 0.25% (n = 86,000);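 active = mean growth activity at or below -80% and every replicate also at or below -80%; inconclusive = mean at or below -80% but some replicate above -80%; inactive = mean growth activity above -80%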;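 note: 0% = DMSO wells and -100% = levofloxacin 16 µg/mL wells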
Pf Dd2 growth: P. falciparum Dd2 growth inhibition. SYBR Green, 72 h; hits give low values. activity change, % at 10 µM. actives 2.3% (n = 94,000). AID 1159554; in the data active = activity change below about -80%; inconclusive = no clear call, values can overlap the other calls
T cruzi growth-2: blocks T. cruzi growth in NIH3T3 host cells | inhibition, % at 8.35 µM | T. cruzi beta-gal in NIH3T3, GalScreen luminescence, 90 h | AID 651739 | actives 72% (n = 5,600) | shares compounds with T cruzi growth-1;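 active = mean replicate inhibition above about 95% and at least 55% of replicates individually reaching it, limit read from the data; inconclusive = only one of the two criteria is met; inactive = neither criterion is met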
T cruzi growth-3: inhibitors of T. cruzi proliferation | shares compounds with T cruzi growth-1 | inhibition, % at 2.09 µM | T. cruzi beta-gal in NIH3T3, GalScreen luminescence, 90 h | actives 21% (n = 5,600);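 active = mean inhibition above about 95%, with at least 55% of replicates also reaching it, limit read from the data; inconclusive = meets just one of the two conditions; inactive = meets neither condition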;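 note: plate controls were neutral control median for no effect and positive control median for full effect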
NIH3T3 tox: cytotoxicity in mouse NIH/3T3 fibroblasts | actives 14% (n = 5,600) | AID 651742 | cytotoxicity (signal decrease), % at 8.35 µM | shares compounds with T cruzi growth-1 | NIH/3T3 viability, CellTiter-Glo ATP luminescence, 90 h;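 active = mean signal decrease across replicates above about 35% based on untreated-well scatter, with enough replicates individually passing, limit read from the data; inconclusive = no rule stated though some were filed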;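 note: 0% = median of neutral control wells and 100% = median of positive control wells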
3T3 cytotox 2: NIH/3T3 (mouse) viability loss; shares compounds with T cruzi growth-1; NIH/3T3 viability, CellTiter-Glo ATP luminescence, 90 h; inhibition, % at 24.9 µM; actives 56% (n = 5,600); AID 651744;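 active = mean loss of cell viability signal at or above a set limit, and enough replicates individually reaching it; inconclusive = meets only the mean limit or only the replicate share; inactive = meets neither condition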;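 note: 0% = median of neutral control wells and 100% = median of positive control wells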
Active calls of the source: *. In the library only some 6.7% were active in any assay of this set; here they are far more common.

Screening C[C@@H]1CN([C@@H](C)CO)S(=O)(=O)c2ccc(-c3ccc(C#N)cc3)cc2O[C@@H]1CN(C)Cc1cccc(F)c1 returned C diff HTS 10 and Pf Dd2 growth -18.
For C[C@@H]1CN([C@H](C)CO)C(=O)c2cc(NC(=O)Nc3cccc4ccccc34)ccc2O[C@H]1CN(C)Cc1ccccc1 the results were T cruzi growth-1 54, C diff HTS 1 and Pf Dd2 growth -20.
For COc1ccc(-c2ccc3c(c2)O[C@H](CN(C)CC2CCOCC2)[C@@H](C)CN([C@@H](C)CO)S3(=O)=O)cc1 the results were T cruzi growth-1 41, C diff HTS -9 and Pf Dd2 growth -13.
Screening CCCNC(=O)N1C[C@@H](O)COC[C@@H]2O[C@@H](CC(=O)N3CCCCC3)CC[C@H]21 returned T cruzi growth-1 2 and Pf Dd2 growth 4.
Screening CN1C(=O)c2cc(NC(=O)Cc3cccs3)ccc2OC[C@@H]2O[C@@H](CC(=O)N[C@@H]3CCN(Cc4ccccc4)C3)CC[C@@H]21 returned T cruzi growth-1 93 and C diff HTS -2.
`CC(C)C#Cc1ccc2c(c1)O[C@H](CN(C)Cc1ccncc1)[C@@H](C)CN([C@H](C)CO)S2(=O)=O` gave T cruzi growth-1 inconclusive, C diff HTS 1, Pf Dd2 growth -68, T cruzi growth-2 99*, T cruzi growth-3 101*, NIH3T3 tox 57* and 3T3 cytotox 2 103*.
`CCCNC(=O)N[C@@H]1CC[C@@H](CCn2cc(C3CCCC3)nn2)O[C@H]1CO` gave T cruzi growth-1 -70 and Pf Dd2 growth 4.
For C[C@H]1CN([C@@H](C)CO)C(=O)c2cc(C#CCc3ccccc3)cnc2O[C@H]1CN(C)Cc1cccnc1 the results were T cruzi growth-1 41, C diff HTS -12 and Pf Dd2 growth -36.
`C[C@@H]1CN([C@@H](C)CO)C(=O)c2cc(NS(=O)(=O)c3ccc(Cl)cc3)ccc2O[C@H]1CN(C)CC1CC1` gave T cruzi growth-1 inconclusive, C diff HTS 4, Pf Dd2 growth -4, T cruzi growth-2 1, T cruzi growth-3 20, NIH3T3 tox 8 and 3T3 cytotox 2 31*.
For C[C@H](CO)N1C[C@H](C)[C@H](CN(C)CC2CCCCC2)Oc2ccc(NC(=O)Nc3ccc(C(F)(F)F)cc3)cc2C1=O the results were T cruzi growth-1 81, C diff HTS 23 and Pf Dd2 growth -69.
Screening Cc1noc(C)c1NC(=O)N(C)C[C@@H]1Oc2ccc(NS(=O)(=O)c3ccc(F)cc3)cc2CC(=O)N([C@@H](C)CO)C[C@@H]1C returned T cruzi growth-1 10, C diff HTS -3 and Pf Dd2 growth 15.
`CO[C@@H]1CN(C)C(=O)c2ccc(NC(=O)Nc3cccc(F)c3)cc2OC[C@H](C)NC[C@@H]1C` gave T cruzi growth-1 27 and Pf Dd2 growth 7.
For C[C@H]1CCCCO[C@@H](CN(C)Cc2ccc(C(=O)O)cc2)[C@@H](C)CN([C@@H](C)CO)C(=O)c2cc(NC(=O)C3CCCCC3)ccc2O1 the results were T cruzi growth-1 -18, C diff HTS -2 and Pf Dd2 growth 10.
Screening CCCC#Cc1ccc2c(c1)O[C@@H](CN(C)C(=O)C1CCC1)[C@H](C)CN([C@H](C)CO)S2(=O)=O returned T cruzi growth-1 87, C diff HTS -8 and Pf Dd2 growth -41.
Screening COc1cccc(S(=O)(=O)N(C)C[C@@H]2Oc3ncc(-c4cc5ccccc5o4)cc3C(=O)N([C@H](C)CO)C[C@@H]2C)c1 returned T cruzi growth-1 109*, C diff HTS 2, Pf Dd2 growth -67, T cruzi growth-2 104*, T cruzi growth-3 73, NIH3T3 tox 39* and 3T3 cytotox 2 16.
`C[C@H]1CN([C@@H](C)CO)S(=O)(=O)c2ccc(-c3cncnc3)cc2O[C@H]1CN(C)C(=O)Cc1ccccc1` gave C diff HTS -1 and Pf Dd2 growth -25.
C/C=C/c1ccc2c(c1)O[C@H](CN(C)C(=O)c1ccc3c(c1)OCO3)[C@@H](C)CN([C@@H](C)CO)S2(=O)=O was read as T cruzi growth-1 50, C diff HTS -3 and Pf Dd2 growth -42.
For N#C[C@H]1[C@@H](c2ccc(C#Cc3ccc(F)cc3)cc2)[C@H](CO)N1C(=O)C1CCC1 the results were T cruzi growth-1 93, C diff HTS -29 and Pf Dd2 growth -39.
For C[C@@H]1CN([C@@H](C)CO)C(=O)c2cc(NC(=O)C3CCCCC3)ccc2O[C@@H]1CN(C)Cc1ccc(-c2ccccc2)cc1 the results were T cruzi growth-1 inconclusive, Pf Dd2 growth 3, T cruzi growth-2 104*, T cruzi growth-3 83, NIH3T3 tox 24 and 3T3 cytotox 2 80*.
Screening CCNC(=O)C[C@H]1C=C[C@H](NS(=O)(=O)c2ccc(F)cc2)[C@H](CO)O1 returned T cruzi growth-1 -8 and Pf Dd2 growth 14.
For CCC(=O)N1CC2(CCN(C(=O)c3cccnc3)CC2)c2c([nH]c3cc(OC)ccc23)[C@H]1CO the results were C diff HTS 7 and Pf Dd2 growth -58.
`COCC(=O)NC[C@H]1N[C@H](CO)[C@@H]1c1ccc(C2=CCCCC2)cc1` gave T cruzi growth-1 98*, C diff HTS -4, Pf Dd2 growth 7, T cruzi growth-2 70, T cruzi growth-3 -9, NIH3T3 tox -10 and 3T3 cytotox 2 12.
`CCNC(=O)[C@@H]1[C@@H](CO)[C@@H]2Cn3c(ccc(C4=CCCC4)c3=O)[C@H]1N2Cc1cccnc1` gave T cruzi growth-1 16, C diff HTS 4 and Pf Dd2 growth -9.
C/C=C/c1ccc2c(c1)O[C@@H](CN(C)S(=O)(=O)c1ccc(C)cc1)[C@@H](C)CN([C@@H](C)CO)S2(=O)=O was read as T cruzi growth-1 98*, C diff HTS -1, Pf Dd2 growth -51, T cruzi growth-2 108*, T cruzi growth-3 88, NIH3T3 tox 16 and 3T3 cytotox 2 43*.
Cc1ccc(S(=O)(=O)N(C)C[C@@H]2Oc3cc(Br)ccc3S(=O)(=O)N([C@@H](C)CO)C[C@H]2C)cc1 was read as C diff HTS 0 and Pf Dd2 growth -53.
`Cc1ccc(S(=O)(=O)N(C)C[C@@H]2OCCCC[C@H](C)Oc3ccc(NS(=O)(=O)c4ccc(F)cc4)cc3C(=O)N([C@H](C)CO)C[C@@H]2C)cc1` gave T cruzi growth-1 108*, C diff HTS 0, Pf Dd2 growth -58, T cruzi growth-2 97*, T cruzi growth-3 71, NIH3T3 tox -20 and 3T3 cytotox 2 -1.
`C[C@H](CO)N1C[C@H](C)[C@@H](CN(C)Cc2ccc(F)cc2)Oc2ncc(-c3cccc(C#N)c3)cc2C1=O` gave T cruzi growth-1 -51, C diff HTS 1 and Pf Dd2 growth -42.
